In PubChem BioAssay (NCATS):
Results filed as inconclusive are left out. Calls of active or inactive are those of the source. Unless noted, the call rests on the fitted dose curve; in most records, active means well fitted curve in the direction sought with a large enough effect; inconclusive means small, poorly fitted or top-dose-only effect, or another doubt; inactive means no such curve, though single readings can be large; an effect the other way counts as inactive or inconclusive.

Experiments:
[1] = molecular target: Cytochrome P450 3A4 (Homo sapiens) (UniProt P08684); experiment: qHTS Assay for Inhibitors and Substrates of Cytochrome P450 3A4 (AID 884); further: nearly all actives have a fitted effect of over 50% in size; further: potency means the concentration at half of the fitted maximal effect; on activity change, negative = inhibition: on the % scale 0 is the no-effect control and ±100 the full control effect
Outline: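 20 nM human CYP3A4 with 25 uM Luciferin-PPXE (at KM) in 200 mM KPO4, preincubated 10 min with compound; NADPH regeneration started a 60 min RT reaction. Luciferin detected by luminescence, normalized to 57 uM ketoconazole as full inhibition.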

[2] = molecular target: Cytochrome P450 3A4 (Homo sapiens) (UniProt P08684); experiment: qHTS Assay for Activators of Cytochrome P450 3A4 (AID 885); further: nearly all actives have a fitted effect of over 65% in size
Outline: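 Quantitative HTS format: compounds preincubated with 20nM human CYP3A4 and Luciferin-PPXE substrate at KM, reaction started by NADPH regeneration, stopped after 60 min, luciferase luminescence read 20 min later.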

[3] = Confirmation and Secondary Assay for Modulators of Hemoglobin Beta Chain Splicing at IVS2 654 locus (AID 910);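 further: HeLa cells stably carrying EGFP split by mutant beta-globin IVS2-654 intron; per-well total GFP intensity by laser scanning cytometry after 2-day treatment; % of control where 0% means no effect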
Outline: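 Readout: per-well total peak green fluorescence (488 nm ex, 500–520 nm em) from objects 5–250 µm, reflecting correct splicing of an EGFP-654 reporter. Compounds were applied for 2 days at 37 °C to overnight-plated HeLa EGFP-654 cells; controls were DMSO and 500 nM IVS2-654 PNA.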

[4] = Confirmation and Secondary Assay for Modulators of Hemoglobin Beta Chain Splicing at IVS2 705 locus (AID 930);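 further: HeLa cells stably expressing the EGFP-705 splicing reporter; GFP fluorescence per well restored by corrected splicing of the IVS2-705 intron in EGFP; % of control where 0% means no effect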
Outline: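 Assay measures total GFP intensity per well in HeLa EGFP-705 cells after 2 days with compound; mis-splicing normally truncates EGFP, so fluorescence indicates corrected splicing.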

[5] = qHTS Assay for Lipid Storage Modulators (AID 1519; calls by dose curve; on activity change, negative = inhibition: on the % scale 0 is the no-effect control and ±100 the full control effect); settings: Drosophila S3 cells, BODIPY lipid droplet/cell ratio, laser cytometry, cells loaded with oleic acid; for activity change, negative = inhibition: at 57.5 µM (top of the series)
Outline: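 Cells seeded at 5,000 per well were treated with compounds over a concentration series and loaded with oleic acid (400 uM, as added). Lipid droplet fluorescence (488 nm excitation, 500-530 nm channel) was read by laser-scanning cytometry and normalized to 20 uM Triacsin C.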

[6] = measured here: cell count channel max response
[7] = measured here: lipid channel max response

Cytochrome P450 3A4 (Homo sapiens), sequence (P08684 whole entry, looked up): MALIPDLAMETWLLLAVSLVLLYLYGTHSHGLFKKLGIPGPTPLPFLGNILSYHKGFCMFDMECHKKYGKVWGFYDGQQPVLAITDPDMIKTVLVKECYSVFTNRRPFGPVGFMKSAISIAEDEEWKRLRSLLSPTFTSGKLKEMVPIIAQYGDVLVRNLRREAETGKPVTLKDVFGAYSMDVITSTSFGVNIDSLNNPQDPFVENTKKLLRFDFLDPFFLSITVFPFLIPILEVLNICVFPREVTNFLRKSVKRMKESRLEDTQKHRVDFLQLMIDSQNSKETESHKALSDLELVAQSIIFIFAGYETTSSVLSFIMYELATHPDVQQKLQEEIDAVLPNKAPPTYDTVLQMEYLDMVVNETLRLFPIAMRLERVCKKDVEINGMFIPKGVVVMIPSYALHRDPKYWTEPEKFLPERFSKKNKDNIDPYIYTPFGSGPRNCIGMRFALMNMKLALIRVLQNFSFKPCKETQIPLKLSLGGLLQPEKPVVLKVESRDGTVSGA

| SMILES | Potency [1] | Potency [2] | Potency [3] | Potency [4] | activity change, negative = inhibition [5] | max response [5, 6] | max response [5, 7] |
| --- | --- | --- | --- | --- | --- | --- | --- |
| CC1(C)C(O)CC(O)[C@]2(C)C1CC(O)[C@]1(C)C2CC[C@@]2(C)C(c3ccoc3)OC(=O)C3O[C@]312 (some centres undefined) | 12.6 µM (active) | inactive | inactive | inactive | 0.703% (inactive) | 12.6% | 16.1% |
| CC(=O)OC1CC2C(C)(C)C(O)C=C[C@@]2(C)C2CC[C@]3(C)C(=CC(=O)OC3c3ccoc3)[C@]12C (some centres undefined) | – | inactive | inactive | inactive | 6.31% (inactive) | -2.89% | 6.06% |
| C=C1C2CCC3[C@@](CC[C@@H]4C(C(=O)O)CC(OC5OC(CO)C(OS(=O)(=O)O)C(OS(=O)(=O)O)C5OC(=O)CC(C)C)C[C@]34C)(C2)C1O (some centres undefined) | inactive | – | inactive | inactive | 1.97% (inactive) | -12% | -7.92% |
